# Tested on: HepG2
# Test: GSK_TCMDC: Percent inhibition of human HepG2 cell line. Test compounds present at 10uM.
# Format: functional
row,SMILES,Inhibition [%]
1,CN(CC(=O)Nc1cc(C(F)(F)F)ccc1-n1cncn1)Cc1ccc2ccccc2c1,18
2,Cl.NC1=NC2(CCCCC2)N(Cc2ccc(Cl)c(Cl)c2)C(N)=N1,22
3,CN(C(=O)c1ccc(Br)cc1)c1ccccc1[N+](=O)[O-],3
4,COc1ccc(NC(=O)Nc2cccc(-c3cccc(-c4nc5cc(F)ccc5[nH]4)c3)c2)cc1,59
5,CN(C)c1cc(NC(=O)Nc2ccc(SC(F)(F)F)cc2)c2ccccc2n1,22
6,CC(C)NCc1ccc(-c2cccc(-c3nc4ccccc4[nH]3)c2)cc1.O=C(O)C(F)(F)F,21
7,O=C(c1ccco1)N1CCN(c2ccc([N+](=O)[O-])c(NC3CC3)c2)CC1,0
8,COc1ccc2nccc([C@@H](O)CN3CCC(NCc4cc5cccc(OCc6ccccc6)c5[nH]4)CC3)c2c1,13
9,O=C(O)C(F)(F)F.O=c1cc(N2CCCNCC2)c(Cl)nn1Cc1ccc(NS(=O)(=O)c2ccc(Oc3ccccc3)cc2)cc1,0
10,COc1ccc(NC(=O)[C@H](Cc2ccccc2)Nc2cc(C)nc(NCCc3ccccc3OC)n2)cc1.O=C(O)C(F)(F)F,10
11,CCC1CCc2cc(N)cc(-c3nc4c(c(C)nn4CC)c(=O)[nH]3)c2O1 (centres undefined),0
12,CCOc1ccc(C(C)NC(=O)Cc2ccccc2F)cc1OCC (centres undefined),15
13,Cc1cccc2nc(-c3ccc(-c4ccc(CN5CCN(c6cnccn6)CC5)cc4)s3)[nH]c12.O=C(O)C(F)(F)F,11
14,O=C(/C=C/c1ccc(Cl)c(Cl)c1)NCCCCCN1CCCN(C(=O)Nc2cc(F)cc(F)c2)CC1,4

# — ChEMBL document CHEMBL1157539, “Thousands of chemical starting points for antimalarial lead identification” (Nature, 2010)
